CatB mixtures: cathepsin B inhibitors from pooled compounds, primary screen, biochemical, compound mixtures, AMC fluorescence. hit rate 0.06% among 62,000. P07858. Purified cathepsin B, AMC dipeptide fluorescence. inhibition, %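 (ten-compound pools at 5 µM per compound and 50 µM total)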; in the data active = inhibition above about 22%, passing the limit was not always enough; inconclusive = no clear call, values can overlap the other calls;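 note: 0% = enzyme without compound and 100% = no enzyme blank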
CatS block: inhibitors of human cathepsin S, biochemical, compound mixtures. hit rate 0.06% among 62,000. recombinant cathepsin S, AMC dipeptide fluorescence, pooled mixtures. P25774. inhibition, %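 (tested at 5 µM per compound within 10-compound mixtures)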; in the data active = inhibition above about 32%, passing the limit was not always enough; inconclusive = no clear call, values can overlap the other calls;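 note: 0% = enzyme without compound and 100% = blank without enzyme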
CatL inh: inhibitors of human cathepsin L, biochemical; Procathepsin L (Homo sapiens), P07711; purified cathepsin L, fluorogenic substrate, fluorescence; inhibition, %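 (tested at 10 µM)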; hit rate 0.17% among 58,000; in the data active = inhibition above about 45%;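 note: 0% = enzyme with no compound and 100% = no enzyme blank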
BAP1 block: inhibitors of BAP1 deubiquitinase, primary screen, biochemical, Ub-AMC fluorescence, kinetic; Ubiquitin carboxyl-terminal hydrolase BAP1 (Homo sapiens), Q92560; hit rate 0.48% among 72,000; recombinant BAP1, Ub-AMC hydrolysis fluorescence kinetic; active compounds read low; AID 436, 2006; calls only at 20 µM;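 active = activity remaining at or below 50% of control, provided the compound also passes the data quality filters; inactive = the rest, including low values that fail the filters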;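 note: 100% = DMSO wells rate and 0% = substrate alone blank rate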
E coli RNAP: E. coli RNAP inhibitors, biochemical; DNA-directed RNA polymerase subunit beta (Escherichia coli (strain K12)), P0A8V2; hit rate 0.2% among 62,000; E. coli RNA polymerase, fluorescence transcription assay; AID 559, 2006; inhibition, %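 (tested at 10 µM)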; in the data active = inhibition above about 20%;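 note: 0% = enzyme without compound and 100% = no enzyme blank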
CatB block: human cathepsin B inhibitors, primary screen, biochemical, fluorogenic substrate; purified cathepsin B, fluorescence; P07858; inhibition, %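 (tested at 10 µM)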; hit rate 0.1% among 63,000; in the data active = inhibition above about 21%;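 note: 0% = enzyme with no compound and 100% = no enzyme blank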
BAP1 inh conf: BAP1 deubiquitinase inhibitors, hit retest, confirmation, orthogonal assay, biochemical, Ub-ethyl ester substrate, HPLC readout; shares compounds with BAP1 block; % of control activity, % at 20 µM; purified BAP1, Ub-ethyl ester hydrolysis; active compounds read low; hit rate 8% among 310;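 active = percent of control activity at or below 60%; inconclusive = HPLC trace unusable from injection failure or solvent front hiding peaks; inactive = the rest, plus ubiquitin peak ratio over a set limit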
* = called active by the depositor. Compounds with a hit are over-represented: about 0.81% of the library has one in this group of screens.

What do the screens show for `Cc1ccc(N)c(C(=O)c2cccc(Cl)c2)c1`?
BAP1 block: inactive

How did CCOc1ccc(C(=O)Nc2ccc(Cl)cc2C(=O)c2ccccc2)cc1 do in these assays?
BAP1 block: inactive

Results for CCn1nc(-c2cccs2)nc2c(=O)n(C)c(=O)nc1-2 ?
CatB mixtures: 86*; CatS block: 87*; CatL inh: 81*; BAP1 block: active; E coli RNAP: 9; CatB block: 82*; BAP1 inh conf: 94

Results for CCCCn1c(=O)c(C(=O)Nc2nc3ccccc3[nH]2)c(O)c2ccccc21 ?
CatB mixtures: -1; CatS block: -4; CatL inh: -11; BAP1 block: active; E coli RNAP: 9; CatB block: 4

What do the screens show for `COc1cc2c(cc1OC)-c1c(OC)c(OC)cc3c1C(C2)N(C)CC3` (stereo not drawn)?
CatB mixtures: 20; CatS block: inconclusive; CatL inh: 14; BAP1 block: inactive; E coli RNAP: -2; CatB block: 27*

What do the screens show for `N[C@@H](CCl)C(=O)O`?
BAP1 block: inactive

What do the screens show for `COc1ccc2c(c1OC)C(=O)O[C@H]2[C@@H]1c2cc3c(cc2CCN1C)OCO3`?
BAP1 block: inactive

How did NC(Cc1cc(O)c(O)cc1O)C(=O)O (stereo not drawn) do in these assays?
BAP1 block: active

How did Cn1cccc1CNCCc1ccccc1F do in these assays?
CatB mixtures: 1; CatS block: 3; CatL inh: 54*; BAP1 block: inactive; E coli RNAP: 16; CatB block: -2

Results for Cc1ccc(NC(=O)CSc2nnc([C@@H](N)Cc3c[nH]c4ccccc34)o2)c(C)c1 ?
CatB mixtures: -3; CatS block: 2; CatL inh: 93*; BAP1 block: inactive; E coli RNAP: 3; CatB block: 6

What do the screens show for `CCC(=Nc1ccc2c(c1)CCC2)c1c(O)n(C2CCCCC2)c(=O)[nH]c1=O`?
CatB mixtures: -3; CatS block: 5; CatL inh: 18; BAP1 block: active; E coli RNAP: 1; CatB block: 1; BAP1 inh conf: 84

Results for CCc1ccccc1NC(=O)CSc1nnc([C@@H](N)Cc2c[nH]c3ccccc23)o1 ?
CatB mixtures: 6; CatS block: 17; CatL inh: 120*; BAP1 block: inactive; E coli RNAP: 5; CatB block: 0

How did CC(=Nc1ccc2c(c1)CCC2)c1c(O)n(C2CCCCC2)c(=O)[nH]c1=O do in these assays?
CatB mixtures: 2; CatS block: 10; CatL inh: 5; E coli RNAP: 8; CatB block: 2

Results for O=C(Nc1ccc(Br)cc1C(=O)c1ccccc1Cl)c1ccc(N2C(=O)CCC2=O)cc1 ?
BAP1 block: inactive

How did CC1=C(C(=O)OC(C)C)C2(C(=O)Nc3ccccc32)C(C(=O)OCc2ccccc2)=C(N)O1 (stereo not drawn) do in these assays?
BAP1 block: inactive

Compound activity from PubChem.
